In PubChem BioAssay AID932 (The Scripps Research Institute Molecular Screening Center, 2007):
About 5,100 (2.5%) of roughly 200,000 compounds were called active. This is one part of a sample in which actives are shown more often than they occur.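 How the source made its calls: active means activation above the screen-wide mean activation plus 3 SD (cut at about 130% in these data); inactive means the rest.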

Assay: STAT1 signaling activators, primary screen, cell-based, HTS, luciferase reporter (AID 932);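 further: raw ratio to IFN-gamma control signal so 100% means no change and 0% no light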
Settings: NIH 3T3 STAT1-luciferase reporter, IFN-gamma, luminescence; at 5.5 µM; hits give high values; 100% = IFN-gamma alone, no compound

Activation (% of control), inactive:
O=C(Nc1ccncc1)c1ccccc1[N+](=O)[O-] 105%, O=C(Nc1ccc2nccnc2c1)c1ccco1 127%, c1n[nH]c(NCc2ccc3c(c2)OCO3)n1 89.7%, Cn1c(SCC(=O)NC2CCCCC2)nnc1-c1ccc(N)cc1 101%, c1c2c(cc3sc(N4CCCCC4)nc13)OCCO2 56.4%, CCN(c1ccc(NC(=O)COC(=O)CCc2nc3ccccc3n2-c2ccccc2)cc1)C(C)C 99.5%, O=C(/C=C/c1ccccc1)c1ccoc1 98%, CC1CN(/C=C/C(=O)C(F)(F)F)CC(C)O1 (centres undefined) 95.8%, COc1ccc(-n2nnnc2SCC(=O)Nc2ccccc2)cc1 99.3%, CC(C)Oc1ccc(Cc2n[nH]c(=S)n2Cc2ccccc2)cc1Cl 90.5%, COCc1c(C(=O)OCc2c(C)noc2C)oc2ccccc12 100%, O=C(Nc1ccc(C(=O)O)cc1)/C(=C/c1ccc([N+](=O)[O-])cc1)NC(=O)c1ccccc1 94.6%, Cc1ccc(NCc2n[nH]c(=S)n2-c2ccccc2)cc1Cl 114%, CC(C)Cc1cc(C(=O)Nc2cc(Br)ccc2O)no1 101%, COc1ccc(C(=O)COC(=O)c2ccc3ccccc3n2)cc1 103%, CCCOc1ccc(C(=O)NCCc2ccccc2)cc1 76.1%, Cc1ccc(C2=Nc3c(ccc4ccccc34)C(c3ccncc3)=NN2)cc1 37.3%, COc1ccc(-n2cc(CN(C)Cc3n[nH]c(=O)[nH]3)c(-c3cccc(F)c3)n2)cc1 104%, S=C(Nc1ccc(Br)cc1Cl)NC1CCN(Cc2ccccc2)CC1 100%, CN(Cc1cccc2ncccc12)C(=O)CC1C(=O)NCCN1Cc1ccc(F)cc1 (centres undefined) 98.1%, CCCC(C)C(=O)NCc1ccncc1 (centres undefined) 96.3%, CCOC(=O)N1CCN(Cc2nc(Cc3cccc(C(F)(F)F)c3)no2)CC1 97.5%, CN(NC(=O)C1CC(=O)N(c2ccccc2)C1)C1=NS(=O)(=O)c2ccccc21 (centres undefined) 97.3%, CC(=C/c1ccccc1)/C=N/NC(=O)c1cc(C)oc1C 117%, O=C(COC(=O)c1ccccn1)Nc1cccc2ccccc12 103%, Cc1nnc(CN(C)Cc2cn[nH]c2-c2ccc(-c3ccccc3)cc2)o1 114%, CC(NC(=O)Nc1ccccc1)C(c1cccs1)N1CCN(c2ccccc2)CC1 (centres undefined) 87%, O=C(O)c1ccc2c(c1)C(=O)N(c1ccc(/C=C/C(=O)c3ccccc3)cc1)C2=O 99.8%, Cc1cc(Oc2ccccc2)nc(N2CCOCC2)n1 100%, C=CS(=O)c1sc(Cl)c(N2CCOCC2)c1[N+](=O)[O-] (centres undefined) 86.3%, CCOC(=O)/C(=N\Nc1ccccc1[N+](=O)[O-])c1csc(Nc2ccccc2)n1 102%, CC(=O)Cn1ncc(N2CCOCC2)c(Br)c1=O 104%, CC(C)C(=O)Nc1ccc(C(=O)NNC(=O)c2cccs2)cc1 102%, Cc1ccc(OCc2nnc(SC3CCc4ccccc4C3=O)n2C)cc1 (centres undefined) 105%, Cc1cccc(-n2cnc(C(=O)NNC(=S)Nc3ccccc3)c2)n1 92%, CCOC(=O)C1=C(CC)OC(N)=C(C#N)C1c1ccc(F)cc1F (centres undefined) 76.9%, CC(/C=N/NC(=O)c1ccncc1)=C\c1ccco1 98.5%, COC(=O)c1ccccc1SC1CC(=O)N(c2cccc(C)c2)C1=O (centres undefined) 94.5%, Cc1ccc(S(=O)(=O)N2CCOCC2)cc1C(=O)NC(=S)N(Cc1ccccc1)C(C)C 102%, Cc1cc(C)nc(-n2ncc3c2CC(c2ccc(C(C)C)cc2)CC3=O)n1 (centres undefined) 104%, CCC(=O)Oc1cccc(C(=O)Nc2ccc(-c3nnc(-c4ccco4)o3)cc2)c1 104%, CC(C)n1c(=O)[nH]c2cc(C(=O)Nc3ccccc3)ccc21 128%, CCCOc1ccc(NC(=O)C2OC3OC(C)(C)OC3C3OC(C)(C)OC23)cc1 (centres undefined) 95.5%, O=c1c2c(nc3n1CCCCC3)sc1c(O)cccc12 104%, COc1ccccc1Oc1nc(-c2cccnc2)nc2ccccc12 102%, COc1ccccc1CNC(=O)C1Cc2ccccc2C(=O)O1 (centres undefined) 102%, CC(=O)c1cccc(NC(=O)[C@@H](NC(N)=O)C(C)C)c1 98.5%, COc1ccccc1CNC(=O)c1ccc(SC)cc1OC 109%, Cc1cc(C)c2nc(NC(=O)c3ccc4c(c3)OCO4)sc2c1 98.5%, CCc1ccc(C2N3CC4([N+](=O)[O-])CN2CC([N+](=O)[O-])(C3)C4(C)C)cc1 (centres undefined) 90.6%, CC(=O)Nc1ccc(/C(C)=N/NC(=O)CN(c2ccccc2Br)S(C)(=O)=O)cc1 97.6%, CC(C)CC(=O)N/C(N)=N/c1nc2ccccc2s1 123%, CCc1cc2c(=O)c(-c3ccc(F)cc3)c(C(F)(F)F)oc2cc1OCC(=O)O 97.7%, COc1cccc(-n2nc(C(=O)N3CCN(Cc4ccccc4)CC3)c3ccccc3c2=O)c1 99.9%, CNC(=O)CSc1nnnn1-c1ccc(C)cc1C 97.7%, O=C(Cn1c(-c2ccccn2)nc2ccccc21)NCCN1CCOCC1 101%, O=S(=O)(ON(c1ccccc1)S(=O)(=O)c1ccccc1)c1ccccc1 105%, Cc1ccc(C(=O)N/C(=C/c2cccs2)C(=O)NCC2CCCO2)cc1 (centres undefined) 99.5%, COc1cc(/C=C2/C(=O)ON=C2C)ccc1OCc1cccc(F)c1 128%, Cc1ccc(C(=O)Nc2cccc3ncccc23)cc1[N+](=O)[O-] 106%, CCOC(=O)N1CCN(c2cc(C)c([N+](=O)[O-])cc2F)CC1 77.6%, Cc1ccccc1N(C(=O)Cc1cccs1)C(C(=O)NC1CCCCC1)c1cn(C)nc1C (centres undefined) 96.2%, CCOC(=O)c1c(NC(=S)NC(=O)/C=C/c2cccs2)sc(C)c1C 105%, Cc1ccc(NC(=O)CC2C(=O)N(Cc3ccccc3)C(=S)N2NC(=O)c2cccc(F)c2)c(C)c1 (centres undefined) 103%, O=C(Nc1cccc(O)c1)c1ccc(C(=O)c2ccccc2)o1 113%, C#CCOCCOCCOCCNc1nc(N2CCN(C(=O)[C@H](C(C)C)n3cc(CCO)nn3)CC2)nc(N2CCN(C(=O)[C@H]([C@@H](C)CC)n3cc(CCCN=C(N)N)nn3)CC2)n1 100%, Cc1c(Cl)cccc1NC(=S)N(Cc1ccccc1)Cc1cccnc1 94.9%, CCSc1nc(C)c(CCOc2cccc(C)c2)c(=O)[nH]1 102%, COc1ccc(-c2noc(COc3ccc(Cl)c(C)c3)n2)cc1 93.9%, COc1ccc(/C=N/NC(=O)Nc2ccc3nsnc3c2)c(OC)c1 114%, Cc1c(C(N)=O)sc2ncn(CCOc3ccccc3)c(=O)c12 116%, CN(C)c1ccc(/C=N/Nc2cc(N3CCOCC3)nc(N3CCOCC3)n2)cc1 104%, Cc1ccc2nc3n(c(=O)c2c1)CCC3 106%, COc1ccc(CN2CCCC(CNC(=O)c3ccc(F)cc3)C2)cc1OC (centres undefined) 97.8%, COc1ccc(Br)cc1C(=O)Nc1cccc(C)c1C 95.7%, O=C(Nc1ccc(Br)cn1)c1ccc([N+](=O)[O-])o1 108%, COc1ccc(C(=O)NC2CCN(C(=S)Nc3ccccc3)CC2)cc1 88.7%, O=C(Nc1ccccc1)c1ccccc1NC(=O)C(F)(F)F 93.5%, CN(C)C(=O)CSc1n[nH]c(-c2ccco2)n1 101%

Activation (% of control), active:
O=C(Nc1ccc(Oc2ccccc2)cc1)c1ccco1 132%, CCC(C)(C)C1CCC(=NNC(=O)c2ccc(Br)o2)CC1 (centres undefined) 129%, c1ccc2[nH]c(-c3nc4ccccc4[nH]3)nc2c1 146%, S=C(c1ccc(-c2ccccc2)o1)N1CCCCC1 138%, O=C(Nc1ccc2c(c1)OCCO2)C1CCCN(c2ncccn2)C1 (centres undefined) 143%, Cc1cccc(-n2cnc(C(=O)Nc3cccnc3)c2)n1 140%, Cn1c(SCc2c(F)cccc2Cl)nnc1-c1cnccn1 130%, C=CCNc1cnn(-c2ccc(C)cc2)c(=O)c1Cl 134%, O=C(Nc1ccccc1)c1cc2ccccc2[nH]1 137%, Cc1cccc(N=Nc2c(O)[nH]c3ccc(F)cc23)c1 161%, C/C(=N\NS(=O)(=O)c1ccc(Cl)cc1)c1ccc(NC(=O)c2ccco2)cc1 142%, c1ccc(CN=C2Nc3ccccc3CS2)nc1 135%, O=C(Nc1ccc2c(c1)CCC2)c1ccc(Br)s1 165%, COc1ccc(NC(=O)c2ccc(OC)cc2)cc1 140%, Cc1ccc(C(=O)COC(=O)c2cccc(N3C(=O)c4c(C)nc5ccccc5c4C3=O)c2)cc1C 149%, C=C(C)CSc1nc(N)c2c3c(sc2n1)CCC3 135%, O=C(Nc1cccc(Cl)c1)OCc1ccccn1 130%, O=C(c1cnn2ccccc12)N1CCc2ccccc21 136%, COc1ccc2nc(NC(=O)c3ccc(Br)s3)sc2c1 158%, CC(C)(C)C(=O)CSc1nc2ccccc2o1 150%
